This is a sample that favours compounds with a hit; in the whole collection about 2.3% have one here.
Nrf2 block – Nrf2 qHTS screen for inhibitors; Potency, µM (doses to about 46 µM), for the others: at the highest dose activity change, negative = inhibition, actives largely listed as inhibitors; A549 ARE-Fluc reporter, luciferase luminescence, 18-24 h; AID 504444, 2011; 360,000 compounds, 2.1% hits; note: potency is the fitted concentration of half-maximal effect; % is set by controls: 0 for no effect and ±100 for the full control effect; nearly all actives have a fitted effect of over 60% in size
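A549 ARE_Fluc cells, 5000/well, 5% FBS OPTI-MEM; compounds in dose-response, 18-24 h at 37 °C/5% CO2; CellTiter-Fluor viability read (Ex 405/Em 525), then BugLite luciferase luminescence = Nrf2 activity.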
Anesthetic bind – qHTS Assay for Identification of Novel General Anesthetics; apoferritin/1-aminoanthracene competitive binding, fluorescence; Potency, µM (titrated, usually from 77.5 µM), for inactives: at the highest dose activity change, negative = displacement, usual class: inhibitors; 350,000 compounds, 0.074% hits; AID 485281, 2010; note: potency is the fitted concentration of half-maximal effect; % is set by controls: 0 for no effect and ±100 for the full control effect; nearly all actives have a fitted effect of over 20% in size
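Apoferritin-based anesthetic binding model; compound displacement of fluorescent 1-AMA measured as endpoint fluorescence after 10 minutes at room temperature, scaled to free-ligand and complex controls.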
Nrf2 ARE act – qHTS of Nrf2 Activators; Potency, µM (highest dose often 46.1 µM), inactives show top-dose activation, usual class: activators; 410,000 compounds, 0.31% hits; AREc32 ARE-luciferase reporter (MCF7-derived line), luminescence, 24 h; note: potency is the fitted concentration of half-maximal effect; % of control where 0% means no effect; nearly all actives have a fitted effect of over 65% in size
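ARE-driven firefly luciferase activity in AREc32 cells measured after a 24 hr compound exposure at 37 deg C, using Steady-Glo reagent and a 30 min room-temperature hold.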
IDH1 R132H inh – qHTS for Inhibitors of mutant isocitrate dehydrogenase 1 (IDH1): qHTS; IDH1-R132H enzyme, NADPH consumption, diaphorase/resazurin fluorescence; Potency, µM (top dose mostly 76.6 µM), inactives show top-dose activity change, negative = inhibition, usual class: inhibitors; 390,000 compounds, 0.093% hits; AID 602179, 2012; note: potency is the fitted concentration of half-maximal effect; % is set by controls: 0 for no effect and ±100 for the full control effect; nearly all actives have a fitted effect of over 65% in size
Target sequence (O75874 whole entry R132H, stated change not applied): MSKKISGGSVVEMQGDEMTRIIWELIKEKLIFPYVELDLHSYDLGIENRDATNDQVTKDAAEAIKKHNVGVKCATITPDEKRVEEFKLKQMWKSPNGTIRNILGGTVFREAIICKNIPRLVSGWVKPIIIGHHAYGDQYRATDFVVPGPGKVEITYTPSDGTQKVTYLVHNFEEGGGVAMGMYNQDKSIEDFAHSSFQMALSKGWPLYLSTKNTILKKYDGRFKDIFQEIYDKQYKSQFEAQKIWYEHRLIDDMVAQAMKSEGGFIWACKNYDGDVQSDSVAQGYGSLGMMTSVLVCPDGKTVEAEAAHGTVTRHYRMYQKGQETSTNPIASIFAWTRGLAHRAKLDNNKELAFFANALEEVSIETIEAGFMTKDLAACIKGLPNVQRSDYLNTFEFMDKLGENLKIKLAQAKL
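IDH1-R132H (0.5 ug/mL dispensed) in pH 7.5 Tris buffer was preincubated 30 min with compound, then given a substrate mix of 0.016 mM NADPH and 2 mM alpha-KG for 80 min at room temperature; remaining NADPH was read by diaphorase/resazurin fluorescence.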
Giardia killer – Small Molecules that selectively kill Giardia lamblia: qHTS | Giardia lamblia trophozoite viability | activity change, % at 7.66 µM, hits read low | 340,000 compounds, 0.15% hits | AID 540267, 2011; in the data active = activity change below about -80%; inconclusive = between about -30% and that limit;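 note: parasites exposed to compound for two days anaerobically before the ATP read; % is set by controls: 0 for no effect and ±100 for the full control effect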
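Compounds were tested on trophozoites seeded at 100 cells/well and held 48 hrs at 37 deg C anaerobically. An ATP-based luminescent kit measured the remaining live cells.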
A549 viability – Nrf2 qHTS screen for inhibitors: counterscreen for cytotoxicity. 390,000 compounds, 0.16% hits. AID 504648, 2011. Potency, µM (doses to about 46 µM), for the others: top-dose activity change, negative = cytotoxicity, hits mostly inhibitors. A549 ARE-Fluc cells, CellTiter-Fluor viability, 18-24 h; note: potency is the fitted concentration of half-maximal effect; % is set by controls: 0 for no effect and ±100 for the full control effect
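Cytotoxicity counterscreen: CellTiter-Fluor fluorescence was measured in A549 ARE_Fluc cells after 18-24 h of compound exposure in a concentration series. The subsequent BugLite luminescent read reports ARE-luciferase activity.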
The depositor's hits bear a star; ? = inconclusive; nt = not tested or not shown; ! = not active in a repeat; [ ] = remark or other dose. Unless noted, calls come from the whole dose curve; as a rule, active = well fitted curve in the direction sought with a large enough effect; inconclusive = small, poorly fitted or top-dose-only effect, or another doubt; inactive = no such curve, though single readings can be large; an effect the other way counts as inactive or inconclusive.

SMILES	Nrf2 block	Anesthetic bind	Nrf2 ARE act	IDH1 R132H inh	Giardia killer	A549 viability
O=C(c1cc(COc2cccc(C(F)(F)F)c2)on1)N1CCC(c2ccccc2)CC1	13µM*	7%	0%	2%	6	-19%
Cc1ccc(C)c(OCC(=O)OCc2csc(CC(=O)Nc3ccccc3C)n2)c1	nt	nt	-1%	8%	nt	nt
COc1ccc2c(c1)c(/C=C/c1cc[n+](C)cc1)cn2C	12µM*	-9%	8%	8%	2	-1%
Cc1ccc(C2c3c(-c4ccccc4O)n[nH]c3C(=O)N2CCCO)cc1 (stereo unspecified)	1%	-5%	16%	-10%	nt	-3%
Cc1cc(NC(=O)CSc2ncnc3sccc23)no1	-5%	-2%	8%	0%	-3	6%
O=C(CCCN1C(=O)S/C(=C\c2ccccc2)C1=O)NNC(=O)c1ccccc1O	13µM*	-15%	-3%	1%	19	2%
CCOC(=O)c1ccccc1OCc1cc(C2Nc3ccccc3C(=O)N2c2cccc3ccccc23)ccc1OC (stereo unspecified)	?	nt	nt	nt	6	2%
O=C(Nc1cccc(S(=O)(=O)NC2=NCCC2)c1)c1ccc(C(F)(F)F)cc1	18µM*	nt	3%	4%	-17	-2%
Cc1ccccc1Nc1c(-c2cccs2)nc2cccc(C)n12	5%	-2%	10%	2%	nt	7%
O=c1c2ccccc2c(-c2ccc(O)cc2)nn1-c1cccc(C(F)(F)F)c1	23µM*	-12%	-2%	-4%	21	-2%
COc1ccc(CNC(=O)Cn2nc(C)c3c(C)n(-c4ccc(C)cc4)nc3c2=O)cc1OC	23µM*	6%	-1%	3%	18	-11%
COCCn1c(C)cc(O)c(C(c2ccccc2)N2CCN(c3ccc(F)cc3)CC2)c1=O (stereo unspecified)	nt	0%	0%	15%	nt	9%
Cc1ccc(S(=O)(=O)c2nnn3c2nc(Nc2ccc(C(C)C)cc2)c2sccc23)cc1C	21µM*	-7%	-1%	11%	nt	0%
CC(=O)N1CC(C)Sc2ccc(S(=O)(=O)NCCc3ccccc3)cc21 (stereo unspecified)	?	-8%	2%	8%	31	-16%
CC(=O)Nc1ccc(NC(=O)C2CCN(c3c(NC(C)=O)c(C)nn3-c3ccccc3)CC2)cc1	nt	-4%	4%	0%	nt	1%
CCN(CC)S(=O)(=O)c1ccc(S(=O)(=O)N2CCCC(C(=O)NC3CC3)C2)cc1 (stereo unspecified)	5.8µM*	2%	0%	7%	-21	1%
CCS(=O)(=O)c1ccc2oc(SCC(=O)NC3CCCC(C)C3C)nc2c1 (stereo unspecified)	-22%	50µM*	4%	-1%	-7	-12%
O=C(CSc1n[nH]c(-c2ccc(S(=O)(=O)NC3CCCCC3)cc2)n1)N1CCCC1	16µM*	-21%	0%	8%	-4	-13%
O=C(Nc1cccc(C(F)(F)F)c1)C1CCN(S(=O)(=O)c2cccc3nsnc23)CC1	21µM*	?	8%	12%	nt	-4%
COc1ccc(NC(=O)CCCc2nnc3n(CCC(C)C)c(=O)c4sccc4n23)cc1Cl	-30%	?	4%	-7%	nt	-11%
O=C(Nc1nc(-c2ccncc2)cs1)C1c2ccccc2Oc2ccccc21	15µM*	0%	4%	8%	-17	?
O=C(OCn1nnc2ccccc2c1=O)C1CCCCC1	9%	40µM*	-1%	3%	2	2%
O=C(Nc1ccc(F)cc1)c1ccc(Br)c(S(=O)(=O)N2CCOCC2)c1	15µM*	7%	3%	0%	-6	-17%
COc1cccc(C2=Nn3c(nnc3-c3ccccc3O)SC2)c1	-23%	-6%	2%	14%	-12	-12%
Cc1cc(C(=O)NC2CCCc3c2cnn3-c2ccc(C(C)(C)C)cc2)nn1C (stereo unspecified)	2.6µM*	-19%	3%	1%	-3	-21%

High-throughput results from PubChem.
